Activity calls are given as the source filed them. Unless noted, no rule for the calls is given here.

The test system of experiment [1] is XIP peptide (Xip251-270) binding. Description: small-molecule binders of XIP peptide, primary screen, biochemical, small-molecule microarray, fluorescence 635/667 nm, 0.1 µg/mL protein (AID 1182). To be noted: fluorescent protein binding, 635 nm, higher = more signal, called active from +8 up or from −8 down.
A further experiment deals with XIP peptide (Xip251-270). The experiment in a line: small-molecule binders of XIP peptide, primary screen, biochemical, small-molecule microarray, fluorescence 635/667 nm, 0.5 µg/mL protein (AID 1183). Conditions: small-molecule microarray binding, fluorescence 635 nm; higher = more signal.
Experiment [2] can be described thus: Plasmodium falciparum growth inhibition, primary screen, strain 3D7, DAPI fluorescence, 100 nL (AID 1184).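 Also: parasites grown inside human red blood cells in medium with human serum.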 Conditions: P. falciparum 3D7 growth, 3 d, higher = more signal.
For experiment [3], the target named is Homeobox protein Hox-A13 (Mus musculus) (UniProt Q62424). The experiment in a line: inhibitors of HoxA13-DNA binding, primary screen, biochemical, fluorescence polarization, labeled oligonucleotide (AID 1185). To be noted: 15 min, higher = more signal, called active from +8 up or from −8 down.
The nature of experiment [4]: inhibitors of hydroxyurea-induced Chk1 phosphorylation, primary screen, imaging, HeLa, phospho-Chk1 antibody, percent positive cells (AID 1186). To be noted: hydroxyurea-induced phospho-Chk1 immunofluorescence imaging, higher = more signal.
Experiment [5] can be described thus: inhibitors of hydroxyurea-induced Chk1 phosphorylation, primary screen, imaging, HeLa, phospho-Chk1 nuclear intensity (AID 1187). To be noted: hydroxyurea-induced phospho-Chk1 immunofluorescence imaging, higher = more signal.

Homeobox protein Hox-A13 (Mus musculus), sequence (Q62424 whole entry, looked up): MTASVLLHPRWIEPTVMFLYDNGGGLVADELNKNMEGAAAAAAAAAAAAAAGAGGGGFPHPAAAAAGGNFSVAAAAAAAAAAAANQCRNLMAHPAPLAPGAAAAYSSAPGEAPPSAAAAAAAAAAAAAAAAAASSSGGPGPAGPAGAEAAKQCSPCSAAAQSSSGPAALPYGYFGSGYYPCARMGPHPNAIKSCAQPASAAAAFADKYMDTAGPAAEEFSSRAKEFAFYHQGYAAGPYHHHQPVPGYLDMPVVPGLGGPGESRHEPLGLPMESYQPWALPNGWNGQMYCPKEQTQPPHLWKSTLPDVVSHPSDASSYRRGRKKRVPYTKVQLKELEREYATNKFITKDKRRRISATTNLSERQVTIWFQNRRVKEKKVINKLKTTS

For the compound `CCCCCCc1nc(C2CC2)cc2c1[Si](C(C)C)(C(C)C)O[C@H]2c1ccccc1`, the figures for the composite z-score (in experiment [1]; in the experiment with XIP peptide (Xip251-270)) were 0.263 (inactive) and 0.421, respectively. For the same compound, the z-score was -0.358 in experiment [2], -1.54 (inactive) in experiment [3], -0.507 (inactive) in experiment [4] and -0.465 (inactive) in experiment [5].

In the case of `COC(=O)[C@@]1(Cc2ccc(OC)cc2)[C@H]2c3cc(C(=O)N4CCCC4)n(Cc4cccc5ccccc45)c3C[C@H]2CN1C(=O)c1ccccc1`, the composite z-score in experiment [1] was 0.0014 (inactive); with XIP peptide (Xip251-270), 0.658. Also, the z-score was -1.58 in experiment [2], -1.44 (inactive) in experiment [3], -0.491 (inactive) in experiment [4] and -0.684 (inactive) in experiment [5].

`COCCOC(=O)N1C(=O)[C@@]2(c3cc(C#CC4=CCCCC4)ccc31)[C@H](c1ccc(OCCO)cc1)N1[C@H](c3ccccc3)[C@H](c3ccccc3)OC(=O)[C@H]1[C@@H]2C(=O)NC[C@H](O)c1ccccc1`: the composite z-score in experiment [1] is 0.575 (inactive); in the experiment on XIP peptide (Xip251-270), 0.622. The z-score was -2.1 in experiment [2], 1.86 (inactive) in experiment [3], 0.107 (inactive) in experiment [4] and 0.576 (inactive) in experiment [5].

`CC(CO)N1C(=O)[C@@H]2[C@H]3C(=O)OCC=C[C@H]3OC23C=CCN(CCN2CCOCC2)C(=O)[C@@H]13` (some centres not stated): the composite z-score in experiment [1] is -0.0198 (inactive); in the experiment on XIP peptide (Xip251-270) it was 0.154. For the same compound, the z-score in experiment [2] is 0.177; in experiment [3], -5.37 (inactive); in experiment [4], -0.259 (inactive); in experiment [5], -0.252 (inactive).

`C[C@H]1NC(=O)[C@@]23C(=O)N[C@@H](Cc4ccccc4)C2[C@H](C)[C@@]2(C)O[C@H]2C3/C=C/C/C=C\CNC(=O)[C@H](Cc2ccccc2)NC1=O` (some centres not stated): the figures for the composite z-score (in experiment [1]; in the experiment with XIP peptide (Xip251-270)) were 0.0017 (inactive) and 0.424, respectively. Besides, the z-score in experiment [2] is -1.4; in experiment [3] it was -7.15 (inactive); in experiment [4], 0.116 (inactive); in experiment [5], 0.368 (inactive).

For the compound `O=C1C[C@@](C(=O)NCCN2CCOCC2)(c2ccc([N+](=O)[O-])cc2)[C@@H](c2ccc(CO)cc2I)N1C1CCCCC1`, the composite z-score is -0.026 (inactive) in experiment [1] and 0.588 in the experiment with XIP peptide (Xip251-270). In addition, the z-score in experiment [2] was -1.37; in experiment [3], -5.37 (inactive); in experiment [4], 0.0213 (inactive); in experiment [5] it was 0.245 (inactive).

Turning to `COCCOC(=O)N1C(=O)[C@@]2(c3cc(C#CC4=CCCCC4)ccc31)[C@H](c1ccc(OCCO)cc1)N1[C@H](c3ccccc3)[C@H](c3ccccc3)OC(=O)[C@H]1[C@@H]2C(=O)N1CCN(c2ncccn2)CC1`, the results for the composite z-score (in experiment [1]; in the experiment with XIP peptide (Xip251-270)) were 0.975 (inactive) and 0.278, respectively. The z-score was -2.19 in experiment [2], 2.06 (inactive) in experiment [3], 0.313 (inactive) in experiment [4] and 0.448 (inactive) in experiment [5].

In the case of `CCCCCCc1nc(-c2cc(C)c(OC)c(C)c2)c(C)c2c1[Si](C(C)C)(C(C)C)OC2`, the composite z-score in experiment [1] is -0.31 (inactive); in the experiment with XIP peptide (Xip251-270), -0.306. Moreover, the z-score is -2.23 in experiment [2], -0.241 (inactive) in experiment [3], 0.0933 (inactive) in experiment [4] and 0.149 (inactive) in experiment [5].

On to `CC1=C([C@H](O)CCc2ccccc2)[C@H](CO)[C@@H]2C(=O)N(C)C(=O)[C@@H]2C1`, for which the composite z-score in experiment [1] was -0.0688 (inactive); in the experiment with XIP peptide (Xip251-270), 0.389. The z-score is 0.306 in experiment [2], -4.05 (inactive) in experiment [3], -0.296 (inactive) in experiment [4] and -0.528 (inactive) in experiment [5].

As for `COc1ccc([Si](C)(C)[C@@H]2[C@@H](CC(=O)N(CCO)Cc3ccccc3)O[C@]3(C(=O)N(c4ccccc4)c4ccccc43)[C@H]2C)cc1`, the composite z-score in experiment [1] is 0.153 (inactive); in the experiment with XIP peptide (Xip251-270), 0.38. The z-score is -2.54 in experiment [2], -5.59 (inactive) in experiment [3], -1.11 (inactive) in experiment [4] and -0.327 (inactive) in experiment [5].

Turning to `[N-]=[N+]=NCc1ccccc1C[C@@]1(C(=O)N2CCOCC2)N=C(c2ccc(OCCCO)cc2)O[C@@H]1c1ccccc1`, the composite z-score in experiment [1] was 0.761 (inactive); with XIP peptide (Xip251-270) it was 0.74. In addition, the z-score in experiment [2] is -2.73; in experiment [3], -4.1 (inactive); in experiment [4], 0.123 (inactive); in experiment [5] it was 0.608 (inactive).

With `O=C1O[C@H](c2ccccc2)[C@H](c2ccccc2)N2[C@H]1[C@@H](C(=O)Nc1nc3ccccc3s1)[C@]1(C(=O)Nc3ccccc31)[C@H]2c1ccc(OCCO)cc1`, the composite z-score in experiment [1] is -0.434 (inactive); in the experiment with XIP peptide (Xip251-270), 0.652. In addition, the z-score in experiment [2] is -1.33; in experiment [3] it was 1.24 (inactive); in experiment [4], 0.0458 (inactive); in experiment [5], -0.0249 (inactive).

Consider `COCCOC(=O)N1C(=O)[C@@]2(c3cc(C#CCNC(N)=O)ccc31)[C@H](C(=O)N1CCc3cc(OC)c(OC)cc3C1)[C@H]1C(=O)O[C@H](c3ccccc3)[C@H](c3ccccc3)N1[C@@H]2c1ccccc1OCCO`, for which the composite z-score in experiment [1] was 1.53 (inactive); with XIP peptide (Xip251-270) it was 0.498. Also, the z-score is -2.2 in experiment [2], 0.577 (inactive) in experiment [3], 0.0782 (inactive) in experiment [4] and 0.147 (inactive) in experiment [5].

For `COCCCNC(=O)[C@@]1(Cc2ccccc2N=[N+]=[N-])COC(c2ccc(OCCCO)cc2)=N1`, the composite z-score was 1 (inactive) in experiment [1] and 0.626 with XIP peptide (Xip251-270). Moreover, the z-score in experiment [2] was -2.06; in experiment [3], -5.18 (inactive); in experiment [4] it was -0.0232 (inactive); in experiment [5], -0.101 (inactive).

Take `C[C@@H]1ON(c2ccc(C(=O)OC(C)(C)C)cc2)[C@H](c2ccc(O)cc2)[C@H]1C(=O)N1C(=O)OC[C@H]1Cc1ccccc1`: the composite z-score in experiment [1] was 0.047 (inactive); in the experiment on XIP peptide (Xip251-270) it was 0.599. In addition, the z-score in experiment [2] was -0.393; in experiment [3] it was -3.64 (inactive); in experiment [4], -0.0209 (inactive); in experiment [5], -0.154 (inactive).

As for `COC(=O)C(CC#Cc1ccc2c(c1)[C@]1(C(=O)N2)[C@H](c2ccccc2OCCO)N2[C@H](c3ccccc3)[C@H](c3ccccc3)OC(=O)[C@H]2[C@@H]1C(=O)NC[C@H](O)c1ccccc1)C(=O)OC`, the composite z-score in experiment [1] was 1.8 (inactive); in the experiment on XIP peptide (Xip251-270) it was 0.777. Also, the z-score in experiment [2] is -2.22; in experiment [3] it was -1.59 (inactive); in experiment [4], -0.124 (inactive); in experiment [5] it was -0.553 (inactive).

In the case of `CC(C)C[C@@H]1NC(=O)[C@@H]2C[C@H](C(=O)NCCCCN(C)C)[C@H](c3cccc(OCCO)c3)N2C1=O`, the composite z-score was 0.36 (inactive) in experiment [1] and 0.755 in the experiment on XIP peptide (Xip251-270). For the same compound, the z-score in experiment [2] is -0.192; in experiment [3], -3.41 (inactive); in experiment [4] it was -0.232 (inactive); in experiment [5] it was -0.455 (inactive).
